# Source: the supplement of paper PMC8728848
# The full list was thinned out, with the strongest signals kept by preference.
# B1: LERP (Drosophila melanogaster), B7Z0Q8 (protein)
# chain: MRCSLQKDCAAPTQENFRQMRFPIVISLLLLLFCSGESVAADAANQLKFSTTECKLKEPIYGSTFDFSGLHSDLAHVVKSMNIGGDQFEFNICGNLSRTCNGESNVAACLKRQGKEYILGRQHELFYNNGNMFLKYKSGAKCDNGTADKPNYQLHVMFSCDYTLDAQPMHVTPYANEVCSFYISYRTPLACLSIPEGLQSNSCRVGDTKSNGTFDLMPLSDSNYHTSNRQGAFFVINVCKPVLYGENSMCPAGSSVCLFDSKATNPKERFINFGNVQTHPVVEKGQLLLRHESPTPCAKNSSANYTSVIYFSCDKFIRNAHPEFAGLGADSCTYQFNFATPLACNDLKPCTAFTSTNELLDLSSLSSKPARTLLKDGKNYTIAVCAHAGAPCQENGGACYEQNSTTISLGNSNSQLRFNQTGSLYLLYEDGAECSTATGMRRWSTKIEFVCANNATKDNGASTAGGSDSLKIIEDSNCQLLIQYQTPLACREPIRCKATTYVDHTNDGLGSSGDELIDLTPLISATDNYEARVELPASMEHLVPKTTKFFLNVCRPLVPKYQLGCAGGSAACMAKVTAAGAPEEERSMGFPLVSLTQRNRTFAELAYLKGDPCPTDNTSELSTHILFNCNMRAGRGQPVLRSVEDCAYRFEWETNVFCPPHECTFSADTCDLVHDELGRRFNFKSAPFTKDGKIEIDYNATKMSVNICGAHRKAMTDYSQALVNIFFTHESPNCGREGTMNVQIRLICSDQTESSSTISSDQQCNLLYVQRTPSICEFLSLGATQQNFESNGSTSSSTSSSSTSTTTSTTTQASPAGKPTKAATSTTTTTVGPDPAATPIGPTASVGTILGAILSVTFCVTCLGLLAFSPARRQRIRRLFRRSNSAVRYSRVQSNEEANLLLEPNGEFTESDDDMLL
# Tests used:
# Assay in all cases: glycan array binding signal (z-score within array); higher = stronger binding
# Conditions in all cases: glycan notation: IUPAC condensed, linker removed
# Fuc(a1-2)Gal(b1-4)Glc = biological target: Fuc(a1-2)Gal(b1-4)Glc
# How it was run: (§1)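 Negative Z-scores can be read as non-binding. The Z-score is calculated within each array and then averaged across arrays of one protein sequence at different concentrations or buffers and across linkers. Arrays, 3228 in all, were curated from the Consortium for Functional Glycomics database and kept only where the protein sequence was available.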
# [1] = biological target: Fuc(a1-2)Gal(b1-4)GlcNAc(b1-3)Gal(b1-4)GlcNAc
# How it was run: as §1
# [2] = biological target: Fuc(a1-2)Gal6S(b1-4)GlcNAc
# How it was run: as §1
# [3] = biological target: Fuc(a1-2)[GalNAc(a1-3)]Gal(b1-4)GlcNAc
# How it was run: as §1
# [4] = biological target: Fuc(a1-2)[GalNAc(a1-3)]Gal(b1-4)[Fuc(a1-3)]GlcNAc
# How it was run: as §1
# Gal(a1-3)Gal(b1-3)GlcNAc = biological target: Gal(a1-3)Gal(b1-3)GlcNAc
# How it was run: as §1
# Gal(a1-3)GalNAc = biological target: Gal(a1-3)GalNAc
# How it was run: as §1
# [5] = biological target: Gal(a1-4)Gal(b1-4)GlcNAc(b1-3)Gal(b1-4)Glc
# How it was run: as §1
# Gal(a1-4)GlcNAc = biological target: Gal(a1-4)GlcNAc
# How it was run: as §1
# [6] = biological target: Gal(b1-3)[Fuc(a1-4)]GlcNAc(b1-2)Man(a1-3)[Gal(b1-3)[Fuc(a1-4)]GlcNAc(b1-2)Man(a1-6)]Man(b1-4)GlcNAc(b1-4)[Fuc(a1-6)]GlcNAc
# How it was run: as §1
# [7] = biological target: Gal(b1-3)[Neu5Ac(a2-6)]GalNAc
# How it was run: as §1
# Gal(b1-4)Glc6S = biological target: Gal(b1-4)Glc6S
# How it was run: as §1
# [8] = biological target: Gal(b1-4)GlcNAc(b1-3)GalNAc
# How it was run: as §1
# [9] = biological target: Gal(b1-4)GlcNAc(b1-3)[Gal(b1-4)GlcNAc(b1-6)]Gal(b1-4)GlcNAc
# How it was run: as §1
# Gal3S(b1-4)GlcNAc = biological target: Gal3S(b1-4)GlcNAc
# How it was run: as §1
# [10] = biological target: Gal3S(b1-4)[Fuc(a1-3)]Glc6S
# How it was run: as §1
# Gal4S6S(b1-4)GlcNAc = biological target: Gal4S6S(b1-4)GlcNAc
# How it was run: as §1
# GalNAc(a1-3)GalNAc = biological target: GalNAc(a1-3)GalNAc
# How it was run: as §1
# GlcA(b1-3)Gal = biological target: GlcA(b1-3)Gal
# How it was run: as §1
# [11] = biological target: GlcNAc(a1-4)Gal(b1-4)GlcNAc(b1-3)Gal(b1-4)[Fuc(a1-3)]GlcNAc(b1-3)Gal(b1-4)[Fuc(a1-3)]GlcNAc
# How it was run: as §1
# [12] = biological target: GlcNAc(b1-2)Man(a1-3)[GlcNAc(b1-2)Man(a1-6)]Man(b1-4)GlcNAc(b1-4)[Fuc(a1-6)]GlcNAc
# How it was run: as §1
# GlcNAc3Prop(b1-4)GlcNAc = biological target: GlcNAc3Prop(b1-4)GlcNAc
# How it was run: as §1
# Kdn(a2-3)Gal(b1-3)GlcNAc = biological target: Kdn(a2-3)Gal(b1-3)GlcNAc
# How it was run: as §1
# [13] = biological target: Man(a1-2)Man(a1-2)Man(a1-3)Man
# How it was run: as §1
# Man(a1-3)[Man(a1-6)]Man = biological target: Man(a1-3)[Man(a1-6)]Man
# How it was run: as §1
# [14] = biological target: Man(a1-3)[Man(a1-6)]Man(b1-4)GlcNAc(b1-4)GlcNAc
# How it was run: as §1
# Neu5Ac(a2-3)Gal = biological target: Neu5Ac(a2-3)Gal
# How it was run: as §1
# [15] = biological target: Neu5Ac(a2-3)Gal(b1-3)GalNAc
# How it was run: as §1
# [16] = biological target: Neu5Ac(a2-3)Gal(b1-3)[Neu5Ac(a2-3)Gal(b1-4)]GlcNAc
# How it was run: as §1
# [17] = biological target: Neu5Ac(a2-3)Gal(b1-4)GlcNAc(b1-3)GalNAc
# How it was run: as §1
# [18] = biological target: Neu5Ac(a2-3)Gal(b1-4)GlcNAc6S
# How it was run: as §1
# [19] = biological target: Neu5Ac(a2-3)Gal(b1-4)[Fuc(a1-3)]GlcNAc
# How it was run: as §1
# [20] = biological target: Neu5Ac(a2-3)Gal(b1-4)[Fuc(a1-3)]GlcNAc(b1-6)[Gal(b1-3)]GalNAc
# How it was run: as §1
# [21] = biological target: Neu5Ac(a2-6)Gal(b1-4)GlcNAc(b1-3)Gal(b1-4)[Fuc(a1-3)]GlcNAc(b1-3)Gal(b1-4)[Fuc(a1-3)]GlcNAc
# How it was run: as §1
binder,measurement,setting,value
B1,glycan array binding signal (z-score),Fuc(a1-2)Gal(b1-4)Glc,-1.18
same,glycan array binding signal (z-score),[1],0.534
same,glycan array binding signal (z-score),[2],-0.168
same,glycan array binding signal (z-score),[3],0.43
same,glycan array binding signal (z-score),[4],1.65
same,glycan array binding signal (z-score),Gal(a1-3)Gal(b1-3)GlcNAc,-0.704
same,glycan array binding signal (z-score),Gal(a1-3)GalNAc,-0.56
same,glycan array binding signal (z-score),[5],2.8
same,glycan array binding signal (z-score),Gal(a1-4)GlcNAc,-0.583
same,glycan array binding signal (z-score),[6],5.88
same,glycan array binding signal (z-score),[7],-0.837
same,glycan array binding signal (z-score),Gal(b1-4)Glc6S,-0.389
same,glycan array binding signal (z-score),[8],0.146
same,glycan array binding signal (z-score),[9],-0.458
same,glycan array binding signal (z-score),Gal3S(b1-4)GlcNAc,-0.01
same,glycan array binding signal (z-score),[10],1.16
same,glycan array binding signal (z-score),Gal4S6S(b1-4)GlcNAc,0.955
same,glycan array binding signal (z-score),GalNAc(a1-3)GalNAc,-0.435
same,glycan array binding signal (z-score),GlcA(b1-3)Gal,-0.753
same,glycan array binding signal (z-score),[11],3.64
same,glycan array binding signal (z-score),[12],6.93
same,glycan array binding signal (z-score),GlcNAc3Prop(b1-4)GlcNAc,-0.064
same,glycan array binding signal (z-score),Kdn(a2-3)Gal(b1-3)GlcNAc,-0.084
same,glycan array binding signal (z-score),[13],5.38
same,glycan array binding signal (z-score),Man(a1-3)[Man(a1-6)]Man,-0.079
same,glycan array binding signal (z-score),[14],2.66
same,glycan array binding signal (z-score),Neu5Ac(a2-3)Gal,-0.653
same,glycan array binding signal (z-score),[15],0.949
same,glycan array binding signal (z-score),[16],-0.204
same,glycan array binding signal (z-score),[17],0.38
same,glycan array binding signal (z-score),[18],0.734
same,glycan array binding signal (z-score),[19],-1.2
same,glycan array binding signal (z-score),[20],2.71
same,glycan array binding signal (z-score),[21],-0.095
